“And” between values parts separate entries of the source, which are not always exact repeats. Identical values can stand only once. Inconclusive results are not listed. The source made the active and inactive calls. Unless noted, the call rests on the fitted dose curve.
Columns and labels:
[1] = molecular target: Peroxisome proliferator-activated receptor delta (Homo sapiens) (UniProt Q03181); experiment: qHTS assay for small molecule agonists of peroxisome proliferator-activated receptor delta signaling (AID 588534); details: HEK293T PPARdelta-UAS-bla, beta-lactamase ratio, 18 h; series mostly up to 76.7 µM;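 further: 0% = DMSO basal wells and 100% = positive control agonist at 10 µM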
Procedure, shortened: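 Fluorescence from CCF4 substrate cleavage by beta-lactamase reporter, read 2 hrs at RT, measured agonist activity. Compounds were tested with 18 hrs exposure at 37 C. Concentration-response data fitted to Hill equation.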

[2] = qHTS assay for small molecule antagonists of peroxisome proliferator-activated receptor delta signaling (AID 588535; active means well fitted inhibition curve with a large enough effect in the signal ratio, with a control signal flat, not every such curve was filed as active; the % refers to the signal ratio;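 on max response: cells co-treated with a PPAR-delta agonist as stimulator during compound exposure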); details: HEK293T PPARd-UAS-bla, beta-lactamase FRET ratio, 18 h; 460 nm channel
Procedure, shortened: (§1)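 HEK293T PPAR-delta-UAS-bla cells, 4000/well, 2% charcoal/dextran FBS; 5 h 37 C; cpd titration; 18 h 37 C; CCF4 2 h RT; FI 460/530 nm; Hill fit → IC50, efficacy.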

[3] = molecular target: Peroxisome proliferator-activated receptor delta (Homo sapiens) (UniProt Q03181); experiment: as above; details: HEK293T PPARd-UAS-bla, beta-lactamase FRET ratio, 18 h; series mostly up to 76.7 µM
Procedure, shortened: as §1

[4] = molecular target: Peroxisome proliferator-activated receptor gamma (Homo sapiens) (UniProt P37231); experiment: qHTS assay for small molecule agonists of peroxisome proliferator-activated receptor gamma signaling (AID 588536; active means well fitted curve in the direction sought with a large enough effect in the signal ratio, with a control signal flat, not every such curve was filed as active; the % refers to the signal ratio;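 further: 0% = DMSO basal wells and 100% = rosiglitazone at 2 µM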); details: HEK293 PPARg-UAS-bla, beta-lactamase ratio, 16 h, percent of rosiglitazone response, DMSO as zero; series mostly up to 76.7 µM
Procedure, shortened: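 HEK293 UAS-bla reporter line, 1% charcoal/dextran FBS; titration, 16 h, 37 C; CCF4 loading 2 h RT; fluorescence 460/530 nm. Normalized to rosiglitazone 2 uM = 100%, DMSO = 0%.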

[5] = molecular target: Peroxisome proliferator-activated receptor gamma (Homo sapiens) (UniProt P37231); experiment: qHTS assay for small molecule antagonists of peroxisome proliferator-activated receptor gamma signaling (AID 588537; active means well fitted inhibition curve with a large enough effect in the signal ratio, with a control signal flat, not every such curve was filed as active; the % refers to the signal ratio; further: potency means the concentration at half of the fitted maximal effect); details: HEK293 PPARg-UAS-bla, beta-lactamase ratio, antagonist mode; series mostly up to 76.8 µM
Procedure, shortened: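 Antagonist mode, beta-lactamase reporter in HEK293; charcoal/dextran FBS 1%; 3000 cells/well, 37 C 6-6.5 h; cpd titration + rosiglitazone 50 nM final, 16 h 37 C; CCF4, 2 h RT; 460/530 nm; Hill fit → IC50, efficacy.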

[6] = molecular target: Vitamin D3 receptor (Homo sapiens) (UniProt P11473); experiment: qHTS assay for small molecule antagonists of vitamin D receptor signaling (AID 588541); details: HEK293T VDR-UAS-bla, beta-lactamase ratio, antagonist mode; series mostly up to 76.7 µM;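 further: receptor activated by calcitriol during compound treatment; on the % scale 0 is the no-effect control and ±100 the full control effect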
Procedure, shortened: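 Antagonist-mode beta-lactamase reporter assay: HEK293T VDR-UAS-bla cells were exposed to titrated compound alongside 1-alpha,25-dihydroxyvitamin D3 at 3 nM final for 16 h. Values were normalized to the 50 nM agonist control and DMSO basal, with IC50 and efficacy from Hill equation fits.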

[7] = molecular target: Vitamin D3 receptor (Homo sapiens) (UniProt P11473); experiment: qHTS assay for small molecule agonists of vitamin D receptor signaling (AID 588543); details: HEK293T VDR-UAS-bla, beta-lactamase ratio, 16 h; series mostly up to 76.8 µM;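 further: 0% = DMSO basal and 100% = reference agonist control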
Procedure, shortened: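 qHTS in agonist mode: compound titrations stimulate a VDR-driven β-lactamase reporter in HEK293T cells over 16 h at 37 °C. Response normalized to 50 nM 1α,25-dihydroxyvitamin D3 = 100%, DMSO = 0%; Hill fitting gives EC50 and maximal response.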

[8] = qHTS assay for small molecule agonists of retinoid X receptor alpha signaling (AID 588544); details: HEK293T RXRa-UAS-bla, beta-lactamase reporter, 18 h; 530 nm emission; further: potency means the concentration at half of the fitted maximal effect
[9] = molecular target: Retinoic acid receptor RXR-alpha (Homo sapiens) (UniProt P19793); experiment: as above; details: HEK293T RXRa-UAS-bla, beta-lactamase reporter, 18 h; series mostly up to 76.7 µM
[10] = qHTS assay for small molecule antagonists of retinoid X receptor alpha signaling (AID 588546; active means well fitted inhibition curve with a large enough effect in the signal ratio, with a control signal flat, not every such curve was filed as active; the % refers to the signal ratio;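 further: cells stimulated with 9-cis-retinoic acid as agonist; on the % scale 0 is the no-effect control and ±100 the full control effect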); details: HEK293T RXRa-UAS-bla, beta-lactamase ratio, antagonist mode; measured here: W530 green channel, cytotoxicity proxy
Procedure, shortened: (§2)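 Beta-lactamase reporter inhibition, read as CCF4 fluorescence ratio (ex 405, em 460/530 nm) after 2 h at RT. HEK293T UAS-bla cells, 2500/well, were stimulated with 9-cis-RA at 500 or 100 nM final alongside test compound for 18 h at 37 C.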

[11] = molecular target: Retinoic acid receptor RXR-alpha (Homo sapiens) (UniProt P19793); experiment: as above; details: HEK293T RXRa-UAS-bla, beta-lactamase ratio, antagonist mode
Procedure, shortened: as §2

[12] = molecular target: Thyroid hormone receptor beta (Homo sapiens) (UniProt P10828); experiment: qHTS assay for small molecule antagonists of thyroid hormone receptor beta signaling (AID 588547; active means well fitted inhibition curve with a large enough effect in the signal ratio, with a control signal flat, not every such curve was filed as active; the % refers to the signal ratio;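 further: cells stimulated with 0.4 nM T3 agonist during compound exposure; on the % scale 0 is the no-effect control and ±100 the full control effect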); details: TR-UAS-bla HEK293, beta-lactamase ratio, antagonist mode, 18 h
Procedure, shortened: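 Inhibition of T3-driven (0.4nM final) beta-lactamase reporter activity was measured over 0.59 nM to 92 uM compound after 18 h at 37 C. The cells were GripTite HEK293 TR-UAS-bla in charcoal/dextran-stripped serum, with CCF4 ratio read-out and IC50 from Hill fits.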

[13] = molecular target: Luciferin 4-monooxygenase (Photinus pyralis) (UniProt P08659); experiment: Biochemical firefly luciferase enzyme assay for NPC (AID 624030; active means well fitted curve in the direction sought with a large enough effect; an effect the other way counts as inactive or inconclusive; further: nearly all actives have a fitted effect of over 70% in size; further: potency means the concentration at half of the fitted maximal effect); details: purified P. pyralis luciferase, luminescence, 5 min; series mostly up to 58.6 µM
Procedure, shortened: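 Direct inhibition of firefly luciferase enzyme (10 nM final, 50 mM Tris Acetate) assessed by luminescence within 5 minutes. Percent activity scaled between DMSO and PTC124 positive control, with concentration-effect curves classified by fit quality and response.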

[14] = molecular target: Thyroid hormone receptor beta (Homo sapiens) (UniProt P10828); experiment: qHTS assay for small molecule agonists of thyroid hormone receptor beta signaling (AID 588545); details: TR-UAS-bla GripTite HEK 293, beta-lactamase ratio, agonist mode, 18 h, percent of T3 response, DMSO as zero; series mostly up to 76.7 µM;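 further: 0% = DMSO only and 100% = 10 nM T3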
Procedure, shortened: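 TR-UAS-bla GripTite HEK 293 cells (2500/well, medium with 2% charcoal/dextran FBS) were treated in agonist mode for 18 h at 37 C, titrated. Beta-lactamase was read by CCF4 ratio after 2 h; normalized to 10 nM T3 (100%) and DMSO, Hill-fitted for EC50 and efficacy.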

[15] = molecular target: Voltage-gated inwardly rectifying potassium channel KCNH2 (Homo sapiens) (UniProt Q12809); experiment: qHTS Assay for Small Molecule Inhibitors of the Human hERG Channel Activity (AID 588834; active means well fitted curve in the direction sought with a large enough effect; an effect the other way counts as inactive or inconclusive;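 further: top concentration of the series differs between compounds; on the % scale 0 is the no-effect control and ±100 the full control effect; lower thallium flux fluorescence means stronger hERG block; nearly all actives have a fitted effect of over 50% in size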); details: U2OS BacMam hERG, FluxOR thallium flux fluorescence; series mostly up to 46.1 µM
Procedure, shortened: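 Measured: FluxOR fluorescence after thallium stimulation in U2OS cells transduced with hERG by baculovirus. Compounds pre-incubated around 10 min; medium Opti-MEM with 2% FCS. AC50 from Hill equation.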

[16] = S16 Schwann cell viability assay (CellTiter-Glo assay) (AID 624031; active means well fitted curve in the direction sought with a large enough effect; an effect the other way counts as inactive or inconclusive;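 further: native untransfected S16 rat Schwann cells; plate controls were DMSO-treated cells for no effect and cell-free wells for full effect; nearly all actives have a fitted effect of over 70% in size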); details: S16 rat Schwann cells viability, 24 h; series mostly up to 57.5 µM
Procedure, shortened: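 Counter-screen for cytotoxicity: parental S16 rat Schwann cells lacking the PMP22 reporters, treated 24 h with compound, viability from cellular ATP by CellTiter-Glo luminescence, normalized to DMSO (0%) and no-cell wells.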

[17] = S16 Schwann cell PMP22 intronic element beta-lactamase assay (AID 624044); details: S16 rat Schwann cells, PMP22 element beta-lactamase FRET, 24 h; series mostly up to 38.3 µM;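 further: 0% = DMSO and -100% = potassium clavulanate positive control; nearly all actives have a fitted effect of over 15% in size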
Procedure, shortened: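 Rat S16 Schwann cells with beta-Lac driven by a PMP22 intronic element, compound-treated 24 h at 37 °C. LiveBLAzer FRET B/G read: 460 nm normalized to potassium clavulanate vs DMSO; 535 nm FRET as viability; concentration-effect curves classified.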

[18] = S16 Schwann cell PMP22 intronic element firefly luciferase assay (AID 624032; active means well fitted curve in the direction sought with a large enough effect; an effect the other way counts as inactive or inconclusive; further: nearly all actives have a fitted effect of over 30% in size; further: potency means the concentration at half of the fitted maximal effect); details: S16 rat Schwann cells, PMP22 element FLuc, 24 h; series mostly up to 57.5 µM
Procedure, shortened: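 Luciferase reporter of PMP22 intronic-element expression in stably transfected S16 rat Schwann cells, read by ONE-Glo luminescence after 24 h compound exposure at 37 C. Activity scaled between DMSO (0%) and positive-control PTC124; concentration-effect curves quality-classified.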

Chain of Peroxisome proliferator-activated receptor delta (Homo sapiens) (Q03181 whole entry, looked up): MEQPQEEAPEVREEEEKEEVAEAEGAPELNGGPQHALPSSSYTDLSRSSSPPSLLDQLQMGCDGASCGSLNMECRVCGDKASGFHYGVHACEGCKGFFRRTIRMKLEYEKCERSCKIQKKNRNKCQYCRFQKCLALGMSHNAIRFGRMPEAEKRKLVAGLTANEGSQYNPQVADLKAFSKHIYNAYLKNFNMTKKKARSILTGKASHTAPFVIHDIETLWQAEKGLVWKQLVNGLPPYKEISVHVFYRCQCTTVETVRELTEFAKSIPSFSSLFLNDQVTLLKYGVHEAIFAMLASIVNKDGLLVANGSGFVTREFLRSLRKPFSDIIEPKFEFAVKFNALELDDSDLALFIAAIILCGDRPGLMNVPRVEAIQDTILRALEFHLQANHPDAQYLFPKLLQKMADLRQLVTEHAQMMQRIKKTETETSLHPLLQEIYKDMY
Chain of Thyroid hormone receptor beta (Homo sapiens) (P10828 whole entry, looked up): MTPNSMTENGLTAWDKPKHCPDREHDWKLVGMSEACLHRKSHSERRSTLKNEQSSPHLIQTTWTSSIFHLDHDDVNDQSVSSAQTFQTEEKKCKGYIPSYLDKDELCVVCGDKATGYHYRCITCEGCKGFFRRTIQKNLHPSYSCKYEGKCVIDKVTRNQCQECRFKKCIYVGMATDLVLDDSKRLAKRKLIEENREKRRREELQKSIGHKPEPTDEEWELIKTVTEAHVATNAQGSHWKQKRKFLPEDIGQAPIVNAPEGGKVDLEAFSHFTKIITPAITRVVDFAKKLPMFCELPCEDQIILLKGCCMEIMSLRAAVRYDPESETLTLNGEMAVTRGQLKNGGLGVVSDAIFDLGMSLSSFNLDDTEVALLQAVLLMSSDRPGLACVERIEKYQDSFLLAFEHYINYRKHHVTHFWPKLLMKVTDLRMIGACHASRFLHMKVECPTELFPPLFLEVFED
Chain of Vitamin D3 receptor (Homo sapiens) (P11473 whole entry, looked up): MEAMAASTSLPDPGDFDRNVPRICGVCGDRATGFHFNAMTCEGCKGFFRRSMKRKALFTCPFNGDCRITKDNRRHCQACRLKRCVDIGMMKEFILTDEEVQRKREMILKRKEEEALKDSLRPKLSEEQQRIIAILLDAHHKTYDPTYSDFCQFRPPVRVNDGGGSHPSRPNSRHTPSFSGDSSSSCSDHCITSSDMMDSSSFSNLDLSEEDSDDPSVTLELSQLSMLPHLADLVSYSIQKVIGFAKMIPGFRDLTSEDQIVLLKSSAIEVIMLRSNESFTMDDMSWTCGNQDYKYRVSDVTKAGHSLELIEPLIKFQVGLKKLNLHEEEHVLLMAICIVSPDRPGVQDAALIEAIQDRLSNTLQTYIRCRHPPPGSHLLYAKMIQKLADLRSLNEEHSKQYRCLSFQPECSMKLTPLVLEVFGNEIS
Chain of Retinoic acid receptor RXR-alpha (Homo sapiens) (P19793 whole entry, looked up): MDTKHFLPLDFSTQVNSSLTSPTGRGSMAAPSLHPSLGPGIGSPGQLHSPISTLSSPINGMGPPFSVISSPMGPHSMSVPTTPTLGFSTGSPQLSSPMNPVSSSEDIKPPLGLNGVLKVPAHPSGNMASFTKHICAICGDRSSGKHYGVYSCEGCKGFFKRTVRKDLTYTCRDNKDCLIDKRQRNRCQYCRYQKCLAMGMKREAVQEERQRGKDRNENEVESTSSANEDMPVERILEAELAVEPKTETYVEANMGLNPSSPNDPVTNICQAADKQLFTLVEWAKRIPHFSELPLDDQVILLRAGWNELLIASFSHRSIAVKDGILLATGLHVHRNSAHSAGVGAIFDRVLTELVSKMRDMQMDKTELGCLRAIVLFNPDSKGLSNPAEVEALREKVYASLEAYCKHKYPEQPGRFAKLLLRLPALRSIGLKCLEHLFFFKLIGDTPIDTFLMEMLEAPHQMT
Chain of Peroxisome proliferator-activated receptor gamma (Homo sapiens) (P37231 whole entry, looked up): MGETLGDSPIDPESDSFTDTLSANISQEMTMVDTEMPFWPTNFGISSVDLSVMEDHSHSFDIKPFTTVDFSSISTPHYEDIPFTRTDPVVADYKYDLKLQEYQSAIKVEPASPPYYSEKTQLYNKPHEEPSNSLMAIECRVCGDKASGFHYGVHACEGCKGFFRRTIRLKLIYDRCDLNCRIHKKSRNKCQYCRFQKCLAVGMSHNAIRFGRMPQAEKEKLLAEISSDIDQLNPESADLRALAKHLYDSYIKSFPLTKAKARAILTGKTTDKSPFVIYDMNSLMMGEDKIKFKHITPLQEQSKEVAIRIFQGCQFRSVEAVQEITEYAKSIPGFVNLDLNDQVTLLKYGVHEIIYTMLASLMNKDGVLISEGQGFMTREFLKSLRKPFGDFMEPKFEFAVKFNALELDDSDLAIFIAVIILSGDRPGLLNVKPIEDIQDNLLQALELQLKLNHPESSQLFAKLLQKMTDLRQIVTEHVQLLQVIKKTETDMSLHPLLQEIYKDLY
Chain of Voltage-gated inwardly rectifying potassium channel KCNH2 (Homo sapiens) (Q12809 whole entry, looked up): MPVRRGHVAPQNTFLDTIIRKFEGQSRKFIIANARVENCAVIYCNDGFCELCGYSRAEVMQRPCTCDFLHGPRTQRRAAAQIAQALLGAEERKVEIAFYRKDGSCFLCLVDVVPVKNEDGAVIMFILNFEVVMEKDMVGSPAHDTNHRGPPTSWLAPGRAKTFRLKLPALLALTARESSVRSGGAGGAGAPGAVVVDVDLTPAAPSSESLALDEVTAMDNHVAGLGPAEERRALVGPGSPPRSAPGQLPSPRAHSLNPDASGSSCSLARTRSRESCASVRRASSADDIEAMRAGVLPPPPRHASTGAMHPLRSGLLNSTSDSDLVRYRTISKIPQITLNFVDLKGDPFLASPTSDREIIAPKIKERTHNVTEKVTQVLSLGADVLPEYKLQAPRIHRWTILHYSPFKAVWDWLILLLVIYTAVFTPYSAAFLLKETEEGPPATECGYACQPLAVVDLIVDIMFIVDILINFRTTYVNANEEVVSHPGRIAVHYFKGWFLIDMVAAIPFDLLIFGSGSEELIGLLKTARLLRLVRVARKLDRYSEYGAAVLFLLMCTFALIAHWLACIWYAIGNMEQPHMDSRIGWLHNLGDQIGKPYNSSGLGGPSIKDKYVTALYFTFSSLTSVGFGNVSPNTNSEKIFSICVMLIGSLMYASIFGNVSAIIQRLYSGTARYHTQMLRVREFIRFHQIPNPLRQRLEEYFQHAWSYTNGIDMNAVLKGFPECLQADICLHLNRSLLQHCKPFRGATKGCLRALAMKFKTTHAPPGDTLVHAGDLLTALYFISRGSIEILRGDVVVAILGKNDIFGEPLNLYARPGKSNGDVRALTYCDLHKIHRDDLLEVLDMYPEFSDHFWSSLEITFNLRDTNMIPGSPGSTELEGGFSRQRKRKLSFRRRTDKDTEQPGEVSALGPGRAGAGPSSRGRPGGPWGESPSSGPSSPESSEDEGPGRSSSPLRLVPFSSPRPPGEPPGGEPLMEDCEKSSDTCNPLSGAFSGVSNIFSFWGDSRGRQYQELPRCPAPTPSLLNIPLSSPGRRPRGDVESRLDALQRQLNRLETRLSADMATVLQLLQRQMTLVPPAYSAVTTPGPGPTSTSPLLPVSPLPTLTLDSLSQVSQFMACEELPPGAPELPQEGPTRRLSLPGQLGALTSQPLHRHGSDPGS
Chain of Luciferin 4-monooxygenase (Photinus pyralis) (P08659 whole entry, looked up): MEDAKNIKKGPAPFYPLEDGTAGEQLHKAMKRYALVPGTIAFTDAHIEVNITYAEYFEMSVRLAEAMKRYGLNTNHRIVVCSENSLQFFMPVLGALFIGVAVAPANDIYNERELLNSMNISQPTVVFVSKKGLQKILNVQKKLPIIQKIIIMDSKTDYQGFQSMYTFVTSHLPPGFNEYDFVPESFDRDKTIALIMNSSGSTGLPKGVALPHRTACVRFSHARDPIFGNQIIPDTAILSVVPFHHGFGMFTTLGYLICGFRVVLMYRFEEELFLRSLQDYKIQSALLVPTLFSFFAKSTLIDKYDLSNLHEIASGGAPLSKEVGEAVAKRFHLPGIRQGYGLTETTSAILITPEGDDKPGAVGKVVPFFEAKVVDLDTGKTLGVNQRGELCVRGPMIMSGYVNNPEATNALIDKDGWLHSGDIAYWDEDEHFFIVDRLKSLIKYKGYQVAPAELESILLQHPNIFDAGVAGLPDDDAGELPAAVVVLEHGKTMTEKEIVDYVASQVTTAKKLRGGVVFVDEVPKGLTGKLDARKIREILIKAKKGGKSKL

Nc1ccc([N+](=O)[O-])cc1O
inactive: outcome [1]

Nc1c(Cl)c(Cl)c(Cl)c(Cl)c1Cl
13.6%: max response [2]
inactive: outcome [1] | Potency [3] | outcome [4] | Potency [5] | Potency [6] | outcome [7] | Potency [9] | max response [11] -8.48% | activity change % (negative = inhibition) [12] 17.1% | Potency [13]
-3.59%: max response [10]
-5.48%: max response [8]

O=S(=O)(O)C(F)(F)C(F)(F)C(F)(F)C(F)(F)F
inactive: outcome [1] | Potency [3] | outcome [4] | Potency [5] | Potency [6] | outcome [7] | outcome [14] | activity change % (negative = inhibition) [12] -13.9% | Potency [13]
48.3% and 16.2%: max response [2]

OCc1c[nH]c2ccccc12
inactive: outcome [1]

O=[N+]([O-])c1c(Cl)c(Cl)cc(Cl)c1Cl
active: Potency [5] 15.8 µM
-4.54%: max response [2]
-2.76%: max response [8]
inactive: outcome [1] | Potency [3] | outcome [4] | Potency [6] | outcome [7] | Potency [9] | outcome [14] | max response [11] 6.87% | activity change % (negative = inhibition) [12] -0.964% | Potency [15] | Potency [13]
-4.05%: max response [10]

S=c1[nH]c2ccccc2s1
inactive: outcome [1]

CCCCCCCCCCCCCC(=O)OC(C)C
inactive: outcome [1]

CC(C)C(C)(C)C(C)(C)C(C)(C)S
inactive: outcome [1]

COC(C)(C)CCCC(C)C/C=C/C(C)=C/C(=O)OC(C)C (stereo unspecified)
2.28% and 4.86%: max response [10]
13.2%: max response [8]
inactive: outcome [4] | Potency [9] | outcome [14] | max response [11] -11.7% and -5.86% | activity change % (negative = inhibition) [12] -7.54% and 20% | Potency [15] | Potency [13] | Potency [16] | Potency [17]

[Cl][In]([Cl])[Cl]
inactive: outcome [1]
active: Potency [13] 14.8 µM

CC(C)(C)C(O)C(Oc1ccc(Cl)cc1)n1cncn1 (stereo unspecified)
-12.3%: max response [10]
inactive: outcome [4] | Potency [5] | Potency [6] | outcome [7] | max response [11] -0.566% | activity change % (negative = inhibition) [12] -8.05% | Potency [13]

C=CCC1=C(C)C(OC(=O)C2C(C=C(C)C)C2(C)C)CC1=O (stereo unspecified)
inactive: outcome [4] | Potency [5] | Potency [6] | outcome [7] | Potency [9] | outcome [14] | max response [11] -8.71% and -26.3% | activity change % (negative = inhibition) [12] -24.8% and -17.8% | Potency [13]
-5.66%: max response [8]
-13.5% and -4.99%: max response [10]

CCO/N=C(\CC)C1=C(O)CC(c2c(C)cc(C)cc2C)CC1=O (stereo unspecified)
inactive: outcome [1] | Potency [3] | Potency [5] | Potency [6] | outcome [7] | outcome [14] | max response [11] -5.84% | activity change % (negative = inhibition) [12] 5.1%
-8.17%: max response [10]
11.4%: max response [2]

O=C(Nc1ccccc1-c1ccc(Cl)cc1)c1cccnc1Cl
inactive: outcome [1] | outcome [4] | Potency [6] | outcome [7] | outcome [14] | max response [11] -14.2% | Potency [13]
-4.9%: max response [10]

O=C(O)CCCOc1ccc(Cl)cc1Cl
inactive: Potency [5] | outcome [7] | outcome [14] | max response [11] -3.54% | activity change % (negative = inhibition) [12] 12.5%
17.8%: max response [10]

ClC1=C(Cl)[C@]2(Cl)[C@@H]3[C@@H]4C[C@@H]([C@H]5O[C@@H]45)[C@@H]3[C@@]1(Cl)C2(Cl)Cl
5.74%: max response [10]
inactive: outcome [1] | Potency [3] | Potency [6] | outcome [7] | outcome [14] | max response [11] -14.7% | activity change % (negative = inhibition) [12] -14.5% | Potency [13]
34.4%: max response [2]

CS(=O)(=O)c1ccc(C(=O)C2C(=O)CCCC2=O)c([N+](=O)[O-])c1
active: Potency [9] 17.8 µM
inactive: Potency [3] | Potency [5] | Potency [6] | outcome [7] | outcome [14] | max response [11] 0.528% | activity change % (negative = inhibition) [12] 9.38% | Potency [13]
-0.159%: max response [10]
30.2%: max response [2]
11.3%: max response [8]

OCCCBr
inactive: outcome [4] | Potency [5] | Potency [6] | outcome [7] | Potency [9] | outcome [14] | max response [11] -5.03% | activity change % (negative = inhibition) [12] -1.82% | Potency [15] | Potency [13]
-9.62%: max response [10]
-10.8%: max response [8]

O=C(O)COc1nc(Cl)c(Cl)cc1Cl
0.628%: max response [10]
110%: max response [2]
inactive: Potency [3] | Potency [6] | outcome [14] | max response [11] 6.2% | activity change % (negative = inhibition) [12] 3.94% | Potency [13]

CCCCCCCCCCCCCCCC[N+](C)(C)C
-6.14%: max response [2]
-7.98%: max response [10]
inactive: outcome [1] | Potency [3] | Potency [5] | Potency [6] | outcome [7] | max response [11] -2.56% | Potency [15] | Potency [13]
active: Potency [18] 8.09 µM

CCCCCC[C@H]1C(=O)O[C@H](C)[C@H](NC(=O)c2cccc(NC=O)c2O)C(=O)O[C@@H](C)[C@@H]1OC(=O)CC(C)C
inactive: outcome [14]

c1ccc2occc2c1
inactive: Potency [5] | activity change % (negative = inhibition) [12] -0.0158% and 0.269%

CCCCCCCCCC(CC)c1ccc(S(=O)(=O)O)cc1 (stereo unspecified)
-9.16% and 3.96%: max response [10]
inactive: outcome [1] | Potency [3] | outcome [4] | Potency [5] | Potency [9] | outcome [14] | max response [11] 4.12% and -4.98% | activity change % (negative = inhibition) [12] 6.11% and -12% | Potency [15] | Potency [13] | Potency [16] | Potency [18] | Potency [17]
2.78% and -0.585%: max response [8]
-20.6% and 1.67%: max response [2]

— PubChem BioAssay (NCATS)
